# Among all 360,000 compounds or so, about 17,000 (4.7%) were called active. About 5% were inconclusive and are not listed. This is one part of a sample in which actives are shown more often than they occur. Cut-off read from the data, not from the text of the source: active = activity change below about -50%; inconclusive = mostly about -30% to -49%; inactive = weaker than that.
# Assay: qHTS for Inhibitors of Inflammasome Signaling: IL-1-beta AlphaLISA Primary Screen
# Conditions: THP-1 LPS/ATP IL-1B secretion, 16 h; at 57.5 µM, active compounds read low
# Method in brief: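 Secreted IL-1B measured by AlphaLISA bead assay after 16 h compound exposure of THP-1 cells; compounds (final up to 57.5 uM) added 1 h before LPS (250 ng/mL) and ATP (1.25 mM) stimulation; lower signal means less secretion.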
# % is set by controls: 0 for no effect and ±100 for the full control effect.
row,Structure (SMILES),activity change
1,CC(C)(c1ccccc1)c1ccc(OCCN)cc1,-93.8% (active)
2,COc1ccc(OCc2cc(C(=O)N3CCCC3)no2)c2ccccc12,0% (inactive)
3,CC(NC(=O)c1ccccc1)C(=O)OCC(=O)Nc1cccc(S(=O)(=O)N2CCCC2)c1 (centres undefined),-0.602% (inactive)
4,O=C(NCCC1=CCCCC1)C1CCN(Cc2cnn(-c3ccccc3)c2-n2cccc2)CC1,-64.8% (active)
5,Cc1cccc(C)c1NC(=O)CN1CCN(c2ccc(F)cc2)CC1,21.6% (inactive)
6,CCOC(=O)c1c(NC(=O)c2ccc(S(=O)(=O)N(C)CC3CCCO3)cc2)sc2c1CC(C)(C)NC2(C)C (centres undefined),-16.8% (inactive)
7,CC(C)CCOc1ccc(C(=O)Nc2cc(S(=O)(=O)N3CCOCC3)ccc2N2CCOCC2)cc1,-18.6% (inactive)
8,CCOc1ccc(OCc2ccc(C(=O)N(C)c3ccccc3)o2)cc1,-7.29% (inactive)
9,CCCCn1c(CCCNC(=O)CC)nc2ccccc21,36.3% (inactive)
10,CC(=O)NC(C)c1nc2ccccc2n1Cc1ccccc1F (centres undefined),21.9% (inactive)
11,CCC(C)C(CO)NC(=O)/C=C/[C@H]1O[C@@H](n2cnc3c(NC(=O)c4ccccc4)ncnc32)[C@H](O)[C@@H]1O (some centres undefined),-22% (inactive)
12,Cc1ccccc1C(OCC(O)CN1CCCCC1CCO)c1ccccc1 (centres undefined),-10.1% (inactive)
13,CSc1nsc(NC(=O)Nc2ccccc2)n1,0% (inactive)
14,O=C(COC(=O)Cn1cnc2ccccc2c1=O)NCc1ccccc1Cl,12.2% (inactive)
15,CC(C)C(=O)Nc1ccc(C(=O)NNC(=O)c2cccs2)cc1,7.36% (inactive)
16,COc1ccc(CN2C(=O)C(CC(=O)NCCCCc3ccccc3)CC(C(=O)N3CCOCC3)=C2C)cc1 (centres undefined),-11% (inactive)
17,COc1ccc(OC)c(-n2cc3c(=O)n(C)c(=O)n(C)c3c2)c1,33% (inactive)
18,COCCNc1ncnc2c1ncn2[C@H]1CN(Cc2ccc(OC)cc2)C[C@@H](CO)O1,-0.989% (inactive)
19,Cc1nc2c(OCc3ccc(Cl)cc3)cccn2c1N(C)Cc1cccs1,-66.3% (active)
20,COc1nnc(-c2ccc(C)c(S(=O)(=O)N(C)C)c2)c2ccccc12,-11.4% (inactive)

row,Structure (SMILES),activity change
1,COCCn1cnc2c1c(=O)n(CC(=O)NN)c(=O)n2Cc1ccccc1,0.195% (inactive)
2,O=C(Nc1ccc(N2CCN(C(=O)c3ccccc3)CC2)c(Cl)c1)c1cccnc1,-81.2% (active)
3,O=C(CN1C(=O)S/C(=C\c2ccccc2Cl)C1=O)NC1C=CS(=O)(=O)C1 (centres undefined),-99.6% (active)
4,O=S(=O)(c1ccccc1)c1nc(-c2ccccc2)oc1NCCCN1CCOCC1,inactive
5,CCN(C(=O)COC(=O)c1ccccc1O)c1cccc2ccccc12,-54.8% (active)
6,CCOC(=O)C1=C(CSc2nnnn2C)N(C)C(=O)NC1c1ccccc1 (centres undefined),25.6% (inactive)
7,CCCCn1nnnc1C(c1cc2ccccc2o1)N(C)Cc1ccc(Cl)c(Cl)c1 (centres undefined),1.13% (inactive)
8,O=C1CSC(c2ccc(Cl)cc2)N1 (centres undefined),0% (inactive)
9,Clc1ccc(-n2nnnc2CN2CCCCC2)cc1Cl,9.91% (inactive)
10,O=C(/C=C/Sc1ncn[nH]1)c1ccc(Cl)cc1,-118% (active)
11,Nn1c(SCC(=O)Nc2nccs2)nncc1=O,9.24% (inactive)
12,CC(C(=O)NCC1CCCCC1)N(C)Cc1cccc(Cl)c1 (centres undefined),-16.9% (inactive)
13,COC(=O)c1ccc2nc(-c3ccc(Cl)cc3)c(Cc3cccc(F)c3)n2c1,58.6% (inactive)
14,NS(=O)(=O)c1ccc(CCNC(=O)CNC(=O)Cc2ccccc2)cc1,12.6% (inactive)
15,C=CC(=O)OCCOCCOCCOCCOC(=O)C=C,-108% (active)
16,CC(=O)c1cc(CN2CCC(C(=O)Nc3cccc(-c4cscn4)c3)CC2)cs1,inactive
17,Nc1nnc(SCCN2C(=O)c3ccccc3S2(=O)=O)s1,10.6% (inactive)
18,CCOC(=O)CNc1nc(Cl)nc(Nc2ccccc2)n1,-67.7% (active)
19,CCc1nc(SCC(=O)NNC(=O)c2ccc(C)cc2)c2ccccc2n1,-0.629% (inactive)
20,C=CCn1c(=N)n(CC(O)COc2ccc(OC)cc2)c2ccccc21 (centres undefined),-22.5% (inactive)

row,Structure (SMILES),activity change
1,CCCS(=O)(=O)Nc1ccc(-c2cn3c(n2)SCC3)cc1,-1.84% (inactive)
2,CCOP(=O)(OCC)C(Cc1ccccc1)N=C(c1ccccc1)c1ccccc1 (centres undefined),-2.56% (inactive)
3,CC(C)n1c(NCc2c[nH]c3ccccc23)nc2ccccc21,-81.7% (active)
4,COC1=NC2=NCCN2C(OC)=N1,0.792% (inactive)
5,COc1cc(Br)cc(/C=N/c2ncn[nH]2)c1O,-55.5% (active)
6,CCOC(=O)[C@H]1[C@H]2COc3ccc(Br)cc3[C@@H]2N2C(=O)CN(C)C(=O)[C@@]12C,19.3% (inactive)
7,COc1ccc(NS(=O)(=O)c2ccc(C(=O)Nc3c(C)n(C)n(-c4ccccc4)c3=O)cc2)cc1,-16.8% (inactive)
8,O=C(c1cc(COc2ccc(F)cc2F)on1)N1CCOCC1,4.05% (inactive)
9,CC(C)C(C)(C#N)NC(=O)CSc1nc2scc(-c3ccccc3)c2c(=O)[nH]1 (centres undefined),18.7% (inactive)
10,Oc1c(Cl)cc(Cl)cc1/C=N/c1ncn[nH]1,-20.2% (inactive)
11,COc1ccc(C(=O)NCC(=O)N/N=C/c2ccc([N+](=O)[O-])o2)cc1OC,-85.8% (active)
12,COc1ccc(S(=O)(=O)N2CCCCC2c2cc(C(=O)NCc3ccc(F)cc3)no2)cc1 (centres undefined),-1.6% (inactive)
13,COc1ccc(C(CNC(=O)COc2ccc([N+](=O)[O-])cc2)N2CCCCC2)cc1 (centres undefined),-22.1% (inactive)
14,CCOC(=O)C1CCCN(C(=O)/C=C/c2ccc(OC)cc2)C1 (centres undefined),-6.92% (inactive)
15,CC(C)n1c(-c2cccs2)nc2ccccc21,-1.34% (inactive)
16,C[C@H]1CN([C@@H](C)CO)C(=O)CCCn2cc(nn2)CO[C@@H]1CN(C)C(=O)Nc1ccccc1,-2.98% (inactive)
17,COc1ccc(OC(C)C(=O)Nc2cccnc2)cc1 (centres undefined),-0.423% (inactive)
18,NC(N)=N/N=C/c1ccc(OCc2ccc(Cl)cc2Cl)cc1,-97.9% (active)
19,Cc1ccc(Sc2ccc(NC(=O)c3ccc(F)cc3)cc2C#N)cc1,10.9% (inactive)
